Source: PubChem BioAssay AID1117361 (Southern Research Institute, 2015)
Screen size: about 3,600 compounds; about 900 (25%) were called active. The rule behind the calls is not given here. Not all results are given here. Measured potencies and affinities stand elsewhere.

target: Protein Tat (Human immunodeficiency virus type 1 group M subtype B (isolate HXB2)) (UniProt P04608); test: inhibitors of Tat binding to TAR RNA, dose response, counter-screen for Vif-APOBEC3G degradation inhibitor project, biochemical, fluorescence polarization, FAM-labeled TAR RNA (AID 1117361); details: outcome: dose series up to 100 µM unless noted; series mostly up to 100 µM; inhibition: at the top concentration

SMILES	outcome	inhibition
COc1ccc(-n2nc(C(=O)NCc3ccco3)c3ccccc3c2=O)cc1	inactive	
Cc1cc(C)cc(-n2nnc(C(=O)NCc3ccco3)c2N)c1		8.87% (inactive)
CC1(C)CC2(CC(c3ccccc3F)c3ccc(O)c(O)c3O2)NC(=S)N1 (stereo not given)		4.95% (inactive)
CCc1cc2c(CN3CCN(CC)CC3)cc(=O)oc2cc1O		14.2% (inactive)
C=C(Cl)COc1ccc2c(CCC)cc(=O)oc2c1		4.09% (inactive)
CCc1ccc2c(CN3CCC(C(=O)OC)CC3)cc(=O)oc2c1	inactive	
CCN1CCN(Cc2cc(=O)oc3ccc(C)cc23)CC1		8.25% (inactive)
COc1ccc(S(=O)(=O)N2CCOC2CNC(=O)C(=O)NCc2ccccn2)cc1 (stereo not given)	inactive	
CC(C)C(C(=O)OCC(=O)c1ccc2c(c1)NC(=O)CO2)N1C(=O)c2ccccc2C1=O (stereo not given)	inactive	
COCCNC(C)C(=O)C12CC3CC(CC(C3)C1)C2 (stereo not given)		1.35% (inactive)
Oc1ccc(/C=N/N2CCCCC2)c(O)c1O	inactive	
O=C(c1cc2ccccc2o1)N1CC=C(c2ccccc2)CC1		10.7% (inactive)
O=C(CCC(=O)NNc1nc2ccccc2c2nc(-c3ccccc3)nn12)NCCCN1CCOCC1		0.82% (inactive)
Cc1ccc2nsnc2c1S(=O)(=O)N(CCO)Cc1cc2cc3c(cc2[nH]c1=O)OCCO3		2.05% (inactive)
CCn1c(SCC(=O)NCC(=O)Nc2ccc(F)cc2)nnc1-c1ccncc1		2.73% (inactive)
CCn1c(=O)cc(SCC(=O)NCc2ccc(C)o2)c2ccccc21		8.19% (inactive)
Cc1cccc(OCc2nc3ccccc3c(=O)n2N)c1	inactive	
CC(=O)c1ccc(NC(=O)C(C)OC(=O)C(C)Oc2cccc(C)c2)cc1 (stereo not given)	inactive	
Cc1ccc([N+](=O)[O-])cc1NC(=O)CCSc1ccc(Cl)cc1		0.68% (inactive)
CCCn1nc(C(=O)Nc2cc(C(=O)OC)ccc2C)c2ccccc2c1=O		4.05% (inactive)
CCCCN1C2=C(C(=O)CC(C)(C)C2)C(c2ccccc2)C2=C1c1ccccc1C2=O (stereo not given)		6.14% (inactive)
CC1=C/C(=N\OS(=O)(=O)c2ccccc2)C=CC1=O	inactive	
Cc1cc(C)cc(N(C(C)C(=O)Nc2c(C)n(C)n(-c3ccccc3)c2=O)S(C)(=O)=O)c1 (stereo not given)		5.46% (inactive)
Cc1c(NC(=O)c2cc(-c3cccs3)on2)c(=O)n(-c2ccccc2)n1C		10.2% (inactive)

SMILES	outcome	inhibition
COC(=O)Cc1csc(Nc2c(C)n(C)n(-c3ccccc3)c2=O)n1		1.67% (inactive)
Cc1cc(C(=O)Nc2ccc(S(=O)(=O)Nc3onc(C)c3C)cc2)cs1		5.46% (inactive)
COC(=O)c1ccc(Cn2c(C)cc(C)[n+]2C)o1		6.76% (inactive)
CCOc1ccc2nc(SCc3ccc(C(=O)OC)o3)[nH]c2c1		26.4% (inactive)
COc1ccccc1N1CCN(C(=O)c2ccoc2C)CC1		4.34% (inactive)
COc1ccc(S(=O)(=O)N2CCN(C(=O)c3cc4c(s3)CCC4)CC2)cc1	inactive	
O=C(c1ccco1)N(CCC(c1ccccc1)c1ccco1)Cc1ccc(F)cc1 (stereo not given)		0.68% (inactive)
Cc1cccc(OCCC(=O)Nc2c(C)n(C)n(-c3ccccc3)c2=O)c1	inactive	
Cc1c(NC(=O)COC(=O)c2ccccc2Cl)c(=O)n(-c2ccccc2)n1C	inactive	
CCOC(=O)Nc1cc(C)c(Cl)cc1OC		0.33% (inactive)
Nc1cc(C(=O)O)ccc1N1CCCCC1		2.34% (inactive)
CC(C)(C)NC(=O)c1cc([N+](=O)[O-])ccc1N1CCCCC1	inactive	
Cc1ccc(Cn2c(SCC(C)C)nc3c2c(=O)n(C)c(=O)n3C)cc1		1.35% (inactive)
CCn1c(C)cc(=S)c2ccccc21		2.34% (inactive)
O=C(Cn1c2[n+](c3ccc(C(F)(F)F)cc31)CCCCC2)Nc1c(F)cccc1F		4.95% (inactive)
CCN(CC(=O)Nc1ccc(NC(C)=O)cc1)C(=O)C1CCCC1		13.2% (inactive)
Cc1ccc(C(=O)Nc2nc(=O)n(C(=O)c3ccccc3C)s2)cc1	inactive	
CCS(=O)(=O)c1ccc2oc(Nc3cccc(OC)c3)nc2c1		11.6% (inactive)
Cc1nn(Cc2ccccc2)c(C)c1NC(=O)Cn1nc([N+](=O)[O-])c(Cl)c1C	inactive	
O=c1[nH]nc(Cc2ncc(C(F)(F)F)cc2Cl)c2ccccc12		1.67% (inactive)
N#Cc1nc(COc2ccc(Cl)cc2Cl)oc1N1CCOCC1		6.14% (inactive)
COc1ccc(N2CCN(c3oc(COc4ccc(Cl)cc4Cl)nc3C#N)CC2)cc1		2.73% (inactive)
O=C1CN(C(=O)CSc2nnc(C3CC3)n2-c2ccccc2)c2ccccc2N1	inactive	
Cc1nc(Nc2ccc(S(N)(=O)=O)cc2)sc1C(=O)Nc1ccccc1	inactive	

SMILES	outcome	inhibition
O=C(Nc1cnccn1)c1csc2ccccc12		6.08% (inactive)
Clc1ccc2c(c1)nc1n2CCCC1	inactive	
COc1ccc(CCNS(=O)(=O)CCNC(=O)c2ccc3c(c2)OCO3)cc1	inactive	
O=C1NCC(O)=C1C=NC12CC3CC(CC(C3)C1)C2		3.67% (inactive)
CCn1ncc(/C=N/NS(=O)(=O)c2ccc(Cl)cc2)c1C	inactive	
C=CCN(CC=C)S(=O)(=O)c1ccc(C(=O)Nc2nnc(COC)o2)cc1	inactive	
Cc1cccc(OCc2nc(C)cc(=O)[nH]2)c1	inactive	
O=C(CNC(=O)c1ccc(Cl)cc1Cl)OCc1nnc(-c2ccccc2Br)o1		3.01% (inactive)
Clc1ccc(-c2ccc(SCc3ccccn3)nn2)cc1	inactive	
CCCOc1ccccc1C1CC(=O)NC2=C1C(=O)CCC2 (stereo not given)	inactive	
COc1ccccc1-c1nnc(SCC(=O)NCc2c(C)c(Cl)cc(C(C)C)c2O)o1		13.5% (inactive)
O=C(Cn1c(=O)[nH]c2ccccc2c1=O)N1CCN(c2cccc(Cl)c2)CC1		12.4% (inactive)
N#CC(C(=O)NCc1ccco1)c1nc2ccccc2nc1N1CCOCC1 (stereo not given)		26.6% (inactive)
Cc1ccnc(-n2c(CCN3C(=O)c4ccccc4C3=O)nc3ccccc3c2=O)c1		1.35% (inactive)
CC(C)C(NC(N)=O)C(=O)NC1CCCCC1 (stereo not given)	inactive	
O=C(O)c1cccc(CSc2nnc(COc3ccccc3)o2)c1	inactive	
COc1cc2c(cc1OC)C(=O)C(Br)CC2 (stereo not given)	inactive	
COc1cc(NC(=O)NCCN2CCN(c3ccc(Cl)cc3)CC2)ccc1C		1.35% (inactive)
Cc1ccc(NS(=O)(=O)c2ccc(OCC(=O)Nc3cccc([N+](=O)[O-])c3)c(C)c2)cc1		17.6% (inactive)
COc1cc(CCC(=O)Nc2cccc(C(F)(F)F)c2)cc(OC)c1OC	inactive	
CCNC(=S)Nc1ccc(N(c2ccccc2)C(C)C)cc1	inactive	
O=C(Cn1cnc2c(nnn2Cc2ccc(Cl)cc2)c1=O)NCc1ccco1		8.87% (inactive)
